In PubChem BioAssay (NCATS):
Results filed as inconclusive are left out. The source made the active and inactive calls. Calls come from the whole dose curve; as a rule, active = well fitted inhibition curve with a large enough effect; inconclusive = small, poorly fitted or top-dose-only effect; inactive = no such curve, though single readings can be large or run the other way.

What was measured:
[1] = qHTS for Inhibitors of the Aldehyde Dehydrogenase Family (ALDH1A2, ALDH1A3, ALDH2, ALDH3A1) (AID 2061307); note: nearly all actives have a fitted effect of over 50% in size; for Potency: test system not described further here; potency is the fitted concentration of half-maximal effect; for activity change, negative = inhibition: % is set by controls: 0 for no effect and ±100 for the full control effect
[2] = biological target: Retinaldehyde dehydrogenase 3 (Homo sapiens) (UniProt P47895); assay: qHTS for Inhibitors of the Aldehyde Dehydrogenase Family (ALDH1A3) Confirmatory screens (AID 2061311); note: nearly all actives have a fitted effect of over 60% in size; note: potency is the fitted concentration of half-maximal effect; for activity change, negative = inhibition: % is set by controls: 0 for no effect and ±100 for the full control effect
[3] = biological target: Retinal dehydrogenase 2 (Homo sapiens) (UniProt O94788); assay: qHTS for Inhibitors of the Aldehyde Dehydrogenase Family (ALDH1A2) Confirmation screens (AID 2061314); note: nearly all actives have a fitted effect of over 65% in size; note: potency is the fitted concentration of half-maximal effect
[4] = biological target: Aldehyde dehydrogenase 1A1 (Homo sapiens) (UniProt P00352); assay: qHTS for Inhibitors of the Aldehyde Dehydrogenase Family (ALDH1A1) Confirmatory screens (AID 2061316); note: nearly all actives have a fitted effect of over 65% in size; note: potency is the fitted concentration of half-maximal effect; for activity change, negative = inhibition: % is set by controls: 0 for no effect and ±100 for the full control effect
[5] = biological target: Retinaldehyde dehydrogenase 3 (Homo sapiens) (UniProt P47895); assay: qHTS for Inhibitors of the Aldehyde Dehydrogenase Family (ALDH1A3) Primary screen (AID 2061315);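 note: plate controls were DMSO vehicle for no effect and reference inhibitor for full effect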

COc1ccc(Cl)cc1C(=O)NCc1nnc2cc(-c3nc(C)no3)ccn12
inactive: Potency [1] | Potency [2] | Potency [3] | Potency [4]

C[C@@H](CO)Nc1cc2c(cc1[S+](=O)([O-])Nc1ccc(Cl)c(Cl)c1)CCC(=O)N2
inactive: Potency [1] | Potency [2] | Potency [5] | Potency [4]

Cc1ccc(CNc2ncnc3ccc(-c4oc(-c5ccccc5)nc4C)cc23)o1
inactive: Potency [1] | Potency [5]
active: Potency [2] 22.5 µM

O=C(NCC(=O)N1CCN(Cc2ccccc2)CC1)c1cccc(-c2ccsc2)c1
inactive: Potency [1] | Potency [2] | Potency [3] | Potency [4]

Cc1cccc(-c2ccccc2C=O)c1
inactive: Potency [1] | Potency [2] | Potency [3] | Potency [4]

CSCCC(NS(=O)(=O)c1ccc2c(c1)oc(=O)n2C)C(=O)N1CCN(c2ccc(C(C)=O)cc2)CC1 (stereo not given)
inactive: Potency [1] | Potency [2] | Potency [3] | Potency [4]

COc1cccc(-c2cccc(C(=O)N3CCN(C(=O)c4ccc(C)cc4)CC3)c2)c1
inactive: Potency [1] | Potency [2] | Potency [3]
active: Potency [4] 8.14 µM

Cc1ccsc1CN(C)c1ncnc2ccc(-c3oc(-c4ccccc4)nc3C)cc12
active: Potency [1] 12.6 µM | Potency [2] 14.1 µM
inactive: Potency [5]

COc1ccc(-c2nc(CCNC(=O)c3c(F)cccc3Cl)cs2)cc1
inactive: Potency [1] | Potency [2] | Potency [3] | Potency [4]

CCOC(=O)c1c(C)n(-c2ccccc2)c2ccc(OC(=O)c3ccccc3)cc12
inactive: Potency [1] | Potency [2] | Potency [3] | Potency [4]

Cn1sc(=O)n(Cc2ccccc2)c1=O
active: Potency [1] 10.1 µM | Potency [2] 12.7 µM | Potency [3] 8.96 µM | Potency [4] 0.283 µM

Cc1ccc(-c2cccc(C=O)c2)c(C)c1
inactive: Potency [1] | Potency [2] | Potency [3] | Potency [4]

O=C(CCC1CCCN(S(=O)(=O)c2ccccc2F)C1)NCCCN1CCOCC1 (stereo not given)
inactive: Potency [1] | Potency [2] | Potency [3] | Potency [4]

Cc1ccc(CNc2ncnc3ccc(-c4ccc([C@@H](C)O)o4)cc23)o1
active: Potency [2] 12.7 µM | Potency [4] 11.3 µM
inactive: Potency [1] | Potency [5]

COc1cc(O)c(C(CC(=O)N2C[C@H](C)C[C@H](C)C2)c2ccc3c(c2)OCO3)c(OC)c1 (stereo not given in full)
inactive: Potency [1] | Potency [2] | Potency [5]

COc1cccc(S(=O)(=O)NC2CCN(C#N)C2)c1 (stereo not given)
inactive: Potency [1] | Potency [2] | Potency [5] | Potency [4]

CC(=O)c1c(C)n(-c2cccc(Cl)c2)c2ccc(OC(=O)c3ccccc3)cc12
inactive: Potency [1] | Potency [2] | Potency [3] | Potency [4]

Cc1cc(NS(=O)(=O)c2ccc(Nc3nc(-c4ccc(C)c(C)c4)cs3)cc2)no1
inactive: Potency [2] | Potency [5]
active: Potency [1] 0.896 µM

Nc1cc(S(=O)(=O)N2CCN(S(=O)(=O)c3ccc4c(c3)OCCO4)CC2)ccn1
inactive: Potency [1] | activity change, negative = inhibition [2] -14.1% [at 0.022 µM] | Potency [5]

CC(=O)N1CCN(c2ccc(NCc3ccco3)cc2)CC1
active: Potency [1] 4 µM | Potency [2] 10.1 µM | Potency [3] 14.2 µM | Potency [4] 7.98 µM

Oc1cc2c(cc1CN1CCN(c3ncccn3)CC1)OCO2
active: Potency [1] 7.12 µM | Potency [2] 10.1 µM | Potency [3] 2.01 µM | Potency [4] 5.65 µM

Cc1ccc(S(=O)(=O)Nc2cnccc2C(=O)Nc2nc(-c3ccco3)cs2)cc1
inactive: Potency [5]
active: Potency [1] 7.98 µM | Potency [2] 7.12 µM | Potency [4] 0.798 µM

CCOC(=O)c1c(C)n(-c2ccc(OC)cc2)c2ccc(OC(=O)COc3ccccc3)cc12
inactive: Potency [1] | Potency [2] | Potency [3] | Potency [4]

CN1CCN(C(=O)c2cccc(-c3ccc(CNc4ccc(N5CCN(C(=O)OC(C)(C)C)CC5)cc4)o3)c2)CC1
inactive: Potency [1] | Potency [2] | Potency [5]

COc1ccc2c(c1)c(C(=O)CN(C)C)c(C)n2C
inactive: Potency [1] | Potency [2] | Potency [3] | Potency [4]

N#CNC(=O)c1ccc(-n2cccc2/C=C2\NC(=O)N(CC(=O)Nc3ccc(F)cc3)C2=O)cc1
inactive: Potency [2] | Potency [5] | Potency [4]
active: Potency [1] 4 µM

Cc1cc(C)cc(-c2ccc(C=O)cc2)c1
inactive: Potency [1] | Potency [2] | Potency [3] | Potency [4]

COc1ccc(-c2nc3ccccc3c(=O)n2Cc2ccccc2)cc1CNc1ccc(NC(C)=O)cc1
active: Potency [1] 12.7 µM | Potency [2] 11.3 µM | Potency [3] 11.3 µM | Potency [4] 11.3 µM

CN(C)c1ccc(-c2csc(N3CCC(C(N)=O)CC3)n2)cc1
active: Potency [1] 11.3 µM | Potency [2] 12.7 µM | Potency [3] 14.2 µM | Potency [4] 8.96 µM
